For 12 compounds, composite z-score and z-score results are on record in PubChem BioAssay.

Assay [1] deals with Human papillomavirus type 1a protein E7 (residues 44-93). As to the kind of experiment: small molecules binding HPV E7 44-93 – biochemical, small-molecule microarray, residues 44-93, 635 nm fluorescence, primary screen (AID 1108).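 Also: E7 fragment applied at 1 µg/mL in TBST for 1 h at 4 C; score combines spot fluorescence with its signal to noise ratio.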 The settings on record: fluorescence 635 nm, higher = more signal.
Assay [2] can be described thus: hepatitis C replication reporter changes, two-sided – Huh7 cells, luciferase reporter, HCV replication inhibitor project, primary screen (AID 1109).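 Also: huh7 hepatoma cells harbouring a luciferase neomycin HCV replicon reporter; luciferase luminescence as measure of HCV replicon replication; test concentration not given here.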 The settings on record: Huh7 HCV replicon luciferase reporter, 48 h; higher = more signal. (A reporter such as luciferase makes a cellular process visible.)
The target in assay [3] is Left-right determination factor 2 (Homo sapiens) (UniProt O00292). The assay can be described thus: small molecules binding LEFTY2 protein – biochemical, small-molecule microarray, 635 nm fluorescence scan, primary screen (AID 1110). The settings on record: higher = more signal.
In assay [4] the target is Calmodulin-1 (Homo sapiens) (UniProt P0DP23). The assay can be described thus: small molecules binding calmodulin-1 with EGTA – biochemical, small-molecule microarray, Cy5-labelled CALM1, profiling panel (AID 1111).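 Also: labelled calmodulin applied in Tris saline Tween buffer holding calcium plus EGTA and DTT.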 To be noted: Cy5-CALM1 binding fluorescence, higher = more signal.
Assay [5] shares this target. The assay can be described thus: small molecules binding Ca-loaded calmodulin-1 – biochemical, small-molecule microarray, Cy5-labelled CALM1, plus calcium, artefact control for SMM control-protein annotation, profiling panel (AID 1112).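 Also: score merges spot fluorescence with signal to noise from triplicate slides.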 The settings on record: Cy5-CALM1 binding fluorescence, higher = more signal.
The nature of assay [6]: probe aWnt5a binding to arrayed compounds – biochemical, biotinylated probe, 635/667 nm fluorescence, primary screen (AID 1113).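 Also: score merges 667 nm fluorescence intensity with signal-to-noise per printed feature.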 The settings on record: small-molecule microarray, higher = more signal.
Assay [7] can be described thus: probe aShh binding to arrayed compounds – biochemical, biotinylated probe, 635/667 nm fluorescence, primary screen (AID 1114).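 Also: probe is biotin-labelled aShh protein from a stem cell growth factor screen; measures binding of labelled protein to compounds printed on the slide; score merges feature fluorescence at 667 nm with signal-to-noise.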 The settings on record: small-molecule microarray, higher = more signal.
Assay [8] in a line: probe aNog binding to arrayed compounds – biochemical, biotinylated probe, 635/667 nm fluorescence, primary screen (AID 1115).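 Also: probe is biotinylated aNog protein used at 0.15 µg/mL for 1 h at 4 C; z-score combines 667 nm fluorescence of each spot with its signal to noise.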 The settings on record: small-molecule microarray, higher = more signal.
Assay [9] has as its target Torsin-1A-interacting protein 1 (Homo sapiens) (UniProt Q5JTV8). As to the kind of experiment: compound microarray binding of lysate hLAP1 – cell lysate, small-molecule microarray, COS7 lysate, 635/667 nm fluorescence, primary screen (AID 1116). The settings on record: 635 nm fluorescence, higher = more signal.
For assay [10], the target named is Alpha-bungarotoxin (Bungarus multicinctus) (UniProt P60615). As to the kind of experiment: compounds binding labelled alpha-BTX control protein – biochemical, small-molecule microarray, Alexa647 label, 635/667 nm fluorescence, artefact control for SMM control protein annotation, profiling panel (AID 1117). The settings on record: alpha-BTX-A647 binding fluorescence, higher = more signal.
Alpha-bungarotoxin (Bungarus multicinctus), sequence (P60615 whole entry, looked up): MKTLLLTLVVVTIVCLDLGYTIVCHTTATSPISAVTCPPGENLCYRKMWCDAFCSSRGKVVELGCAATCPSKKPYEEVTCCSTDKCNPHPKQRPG

Torsin-1A-interacting protein 1 (Homo sapiens), sequence (Q5JTV8 whole entry, looked up): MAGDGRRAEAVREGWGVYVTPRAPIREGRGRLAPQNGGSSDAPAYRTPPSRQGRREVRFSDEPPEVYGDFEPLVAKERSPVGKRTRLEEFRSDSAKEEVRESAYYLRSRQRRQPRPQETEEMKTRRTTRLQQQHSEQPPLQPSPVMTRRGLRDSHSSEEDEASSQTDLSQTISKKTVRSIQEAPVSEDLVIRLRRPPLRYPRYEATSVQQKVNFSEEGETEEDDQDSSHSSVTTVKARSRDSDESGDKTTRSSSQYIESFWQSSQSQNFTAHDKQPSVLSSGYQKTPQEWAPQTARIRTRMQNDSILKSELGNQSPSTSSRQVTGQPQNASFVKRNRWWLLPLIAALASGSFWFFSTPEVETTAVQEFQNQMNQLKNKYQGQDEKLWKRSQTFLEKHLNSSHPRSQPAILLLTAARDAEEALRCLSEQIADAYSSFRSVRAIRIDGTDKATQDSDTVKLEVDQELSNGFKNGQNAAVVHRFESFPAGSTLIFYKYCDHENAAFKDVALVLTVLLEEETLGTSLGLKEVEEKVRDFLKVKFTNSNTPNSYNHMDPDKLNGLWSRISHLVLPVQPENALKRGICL
Left-right determination factor 2 (Homo sapiens), sequence (O00292 whole entry, looked up): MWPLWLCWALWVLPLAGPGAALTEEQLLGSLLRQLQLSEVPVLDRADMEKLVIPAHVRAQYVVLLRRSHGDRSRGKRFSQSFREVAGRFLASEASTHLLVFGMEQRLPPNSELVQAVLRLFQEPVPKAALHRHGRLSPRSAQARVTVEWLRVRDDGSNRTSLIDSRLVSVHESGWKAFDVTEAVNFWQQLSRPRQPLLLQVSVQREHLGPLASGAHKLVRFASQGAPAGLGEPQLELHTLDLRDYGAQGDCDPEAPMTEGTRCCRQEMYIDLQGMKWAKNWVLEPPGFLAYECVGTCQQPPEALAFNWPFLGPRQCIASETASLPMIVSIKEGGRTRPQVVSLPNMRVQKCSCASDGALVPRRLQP

For `O=C1[C@H]2[C@H]3[C@H](O)[C@H](O)CC(=NOC[C@@H](O)COCc4ccco4)[C@H]3CC[C@H]2C(=O)N1c1ccc(F)cc1F`, the composite z-score is -3.61 in assay [1]; 0.0845 in assay [3]; -1.3 in assay [4]; -1.07 in assay [5]; -0.282 in [6]; -0.504 in assay [7]. Moreover, the composite z-score in assay [8] is 1.39; in assay [9] it was 0.346; in [10] it was -0.59. Besides, the z-score in [2] is -0.988.
Turning to `O=C1[C@H]2[C@H]3[C@H](O)[C@H](O)CC(=NOCc4ccccc4)[C@@H]3CC[C@H]2C(=O)N1c1ccc(F)cc1F`, the composite z-score in assay [1] was -0.392; in assay [3], 0.303; in [4], -0.201; in [5], -0.57; in assay [6], -0.0519; in [7], 0.0278. Moreover, the composite z-score in assay [8] was determined as 0.0369; in [9] it was 0.0133; in assay [10] it was 0.297. This compound had a z-score in assay [2] of 0.606.
Regarding `Cc1cc2c(nc1C)CCCCN2CC(C)ON=C[C@@H](C)[C@H](OCc1ccccc1)C(C)C` (stereo not given in full), the composite z-score in [1] is -0.683; in assay [3] it was -0.684; in assay [4] it was -1.4; in assay [5] it was -0.987; in assay [6] it was -0.224; in [7] it was -0.214. Moreover, the figures for the composite z-score in assay [8], in [9] and in [10] were -0.415, -1.16 and -0.916, respectively. In assay [2], this compound had a z-score of -3.07.
For the compound `CCCCC#C[C@@H]1C=C[C@H](Oc2cc(OC)c(OC)c(OC)c2)[C@@H](COC(=O)OCC)O1`, the composite z-score in [1] is -0.709; in assay [3] it was 0.144; in assay [4], -0.659; in assay [5], -0.986; in assay [6] it was -0.124; in [7], -0.276. The composite z-score in assay [8] was -0.158; in [9] it was 0.0606; in assay [10], 0.624. Besides, in [2], the z-score was -0.548.
Regarding `C#CCCCON=C1[C@H]2CCn3c(=O)n(-c4ccccc4)c(=O)n3[C@H]2[C@H](O)[C@@H]2O[C@H]12`, the composite z-score in assay [1] is 0.438; in [3], 0.602; in assay [4] it was -0.312; in [5] it was -0.273; in [6], -0.0792; in [7], -0.0146. The composite z-score was -0.17 in assay [8], -0.131 in [9] and 0.515 in [10]. Further, the z-score in assay [2] was -2.97.
Regarding `CC(C)(C)N1C(=O)[C@H]2[C@H]3[C@H](O)[C@H](O)CC(=O)[C@H]3CC[C@H]2C1=O`, the composite z-score is 0.487 in assay [1]; 0.473 in assay [3]; 0.133 in [4]; -0.816 in assay [5]; 0.0267 in [6]; -0.186 in assay [7]. In addition, the composite z-score was -0.0996 in assay [8], 0.274 in assay [9] and 0.642 in assay [10]. In addition, the z-score in [2] was -0.041.
Turning to `COCOc1ccc(Br)cc1C(=O)[C@@H]1O[C@H]1c1cccc(OC)c1`, the composite z-score was -0.392 in [1]; 0.377 in [3]; -0.213 in [4]; -0.187 in assay [5]; -0.148 in assay [6]; -0.136 in [7]. In addition, the composite z-score is -0.0428 in assay [8], 0.616 in [9] and 0.187 in assay [10]. The z-score in assay [2] was -3.74.
For the compound `C[C@@H](c1ccccc1)N1C(=O)[C@H]2[C@H]3[C@H](O)[C@H](O)CC(=NOCc4ccccc4)[C@H]3CC[C@H]2C1=O`, the composite z-score was 1.43 in assay [1]; 0.491 in assay [3]; 0.209 in assay [4]; -0.298 in assay [5]; -0.0635 in assay [6]; -0.0626 in assay [7]. Further, the composite z-score in assay [8] is -0.425; in [9], 0.826; in [10], 0.571. In assay [2], the z-score was 0.547.
As to `CC(C)=CCCC(C)=CCON=C1C[C@@H](O)[C@@H](O)[C@@H]2[C@@H]3C(=O)N(c4ccc(F)cc4F)C(=O)[C@@H]3CC[C@H]12`, the composite z-score in [1] is 1.36; in assay [3] it was 0.621; in assay [4], -0.0184; in assay [5], -0.778; in assay [6] it was -0.124; in [7] it was 0.0668. Further, the composite z-score in [8] is -0.379; in assay [9] it was 0.153; in [10], 0.39. Besides, the z-score in assay [2] worked out at 0.19.
On to `O=c1n(Cc2cc3c(cc2Cl)OCO3)c(=O)n2n1CC[C@@H]1C(=NOCc3ccccc3)[C@H]3O[C@H]3[C@@H](O)[C@@H]12`, for which the composite z-score in [1] was 0.439; in [3], 0.582; in [4], 0.0528; in [5], -0.827; in assay [6], -0.152; in [7], -0.34. Moreover, the composite z-score in assay [8] was -0.519; in assay [9] it was 0.157; in assay [10], -0.0536. This compound also displayed a z-score in [2] of 0.51.
Take `CC(CCN1CCCCc2nc(C)c(C)cc21)=NOC[C@@H](C)[C@H](OCc1ccccc1)C(C)C`: the composite z-score was -0.824 in assay [1]; -1.47 in [3]; -1.74 in assay [4]; -1.8 in assay [5]; -0.335 in [6]; -0.428 in [7]. In addition, the composite z-score in assay [8] is -0.803; in assay [9], -1.07; in assay [10], -2.21. Further, the z-score in [2] is -0.876.
On to `COC(=O)[C@@H]1CC[C@H](C)[C@@H](c2ccc(C)cc2)N1C(=O)c1ccc(C=NO[C@@H]2O[C@H](COC(C)=O)[C@@H](OC(C)=O)[C@H](OC(C)=O)[C@H]2OC(C)=O)cc1`, for which the composite z-score in assay [1] was 0.918; in assay [3] it was 0.368; in assay [4] it was 0.0167; in assay [5], -0.371; in assay [6] it was -0.124; in assay [7], 0.313. The values for the composite z-score in assay [8], in assay [9] and in assay [10] were -0.0208, 0.218 and 0.884, respectively. In assay [2], this compound registered a z-score of -0.465.
